High-throughput results (PubChem BioAssay)
This is a sample that favours compounds with a hit; in the whole collection about 17% have one here.
HT1080NT lethal: qHTS for induction of synthetic lethality in tumor cells producing 2HG: qHTS for the HT-1080-NT fibrosarcoma cell line. AID 686970, 2013. 360,000 tested, 1.6% active. HT-1080-NT fibrosarcoma viability, CellTiter-Glo ATP luminescence, 48 h. Potency, µM (top dose mostly 46.1 µM), usual class: cytotoxic;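 note: NT is the 2HG producing partner of a matched IDH1 knockdown line; nearly all actives have a fitted effect of over 55% in size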
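Viability of the 2HG-overproducing fibrosarcoma line after 48 hours of compound exposure at 37 degrees C was determined by luminescence with CellTiter-Glo, and concentration-effect curves were then fitted and categorized.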
TDP1 cell noCPT: qHTS for Inhibitors of human tyrosyl-DNA phosphodiesterase 1 (TDP1): qHTS in cells in absence of CPT; DT40 Tdp1-/- hTDP1 cells, no CPT, ATP luminescence, 48 h; Potency, µM (highest dose often 46.2 µM), hits mostly inhibitors; 420,000 tested, 15% active; note: nearly all actives have a fitted effect of over 55% in size
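Seeded 400 DT40-hTDP1 cells/well (vehicle DMSO, no 20 nM CPT); pinned compounds; ≥48 hr at 37 °C; CellTiter-Glo luminescence as viability measure.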
HepG2 tox: qHTS for Inhibitors of TGF-b: Cytotox Counterscreen | Potency, µM (titrated, usually from 46.1 µM), most hits filed as cytotoxic | AID 588856, 2011 | 410,000 tested, 0.76% active | HepG2 CAGA-GFP viability, ATP luminescence, 18 h
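CellTiter-Glo luminescence gave cytotoxicity after 18 hours at 37 degrees C. The cells were HepG2 CAGA-GFP in 1% FBS DMEM, stimulated with 500 pg/mL TGF-beta after compound addition. %Activity was normalised to no-cell wells (complete cell-killing) and DMSO (no toxicity), and curves were fitted and classified.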
HT1080 IDH1KD tx: qHTS for induction of synthetic lethality in tumor cells producing 2HG: qHTS for the HT-1080-IDH1KD cell line. HT-1080 IDH1 knockdown viability, ATP luminescence, 48 h. Potency, µM (highest dose often 46.1 µM), hits mostly cytotoxic. 360,000 tested, 2% active. AID 686971, 2013
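% activity derives from luminescence (CellTiter-Glo), normalised to DMSO and no-cell wells. HT-1080-IDH1KD cells, 750/well, had 48 h compound exposure at 37 °C.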
TDP1 cell CPT: qHTS for Inhibitors of human tyrosyl-DNA phosphodiesterase 1 (TDP1): qHTS in cells in presence of CPT. Potency, µM (top dose mostly 46.2 µM), actives largely listed as inhibitors. 420,000 tested, 12% active. chicken DT40 Tdp1-/-;hTDP1 cells + 20 nM CPT, ATP luminescence, 48 h. AID 686979, 2013; note: nearly all actives have a fitted effect of over 55% in size
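Chicken DT40 Tdp1-/- cells complemented with human TDP1, 400 cells/well, exposed to compounds plus 20 nM camptothecin for at least 48 h at 37 C; viability read as ATP content by CellTiter-Glo luminescence.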
TGFb SMAD3 inh: qHTS for Inhibitors of TGF-b | HepG2 CAGA-GFP TGF-b/SMAD3 reporter, GFP fluorescence, 18 h; TGF-beta stimulated, 500 pg/mL final | Potency, µM (series often up to 46.1 µM), hits mostly inhibitors | 410,000 tested, 1.2% active; note: nearly all actives have a fitted effect of over 65% in size
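HEPG2 CAGA-GFP cells (1000/well, DMEM with 1% FBS) were pre-incubated 2 h at 37 degrees C, given compound by pin tool, then stimulated with TGF-beta at 500 pg/mL final for 18 h before per-cell GFP fluorescence imaging.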
Numbers stand for hits; . = inactive; ? = inconclusive; / = no result shown. Calls come from the whole dose curve; as a rule, active = well fitted curve in the direction sought with a large enough effect; inconclusive = small, poorly fitted or top-dose-only effect, or another doubt; inactive = no such curve, though single readings can be large; an effect the other way counts as inactive or inconclusive.

SMILES | HT1080NT lethal | TDP1 cell noCPT | HepG2 tox | HT1080 IDH1KD tx | TDP1 cell CPT | TGFb SMAD3 inh
O=C1NC(=O)c2cc3ccccc3cc21 | . | . | . | . | . | .
COc1ccc(N2C(=O)[C@H]3[C@@H](C2=O)C2c4ccccc4C=NN2[C@H]3C(=O)C(C)(C)C)cc1 (stereo partly specified) | . | . | . | . | . | .
O=C(COc1ccc(C(=O)c2ccc(F)cc2)cc1)NCc1ccc(F)cc1 | ? | 4.6µM | . | ? | 3.3µM | ?
Cc1cccc(NC(=O)CCC(=O)OCC(=O)c2ccc(Oc3ccc([N+](=O)[O-])cc3)cc2)c1 | . | ? | . | . | 21µM | .
CCCCn1c(N)c(N(CC(C)C)C(=O)c2cccc(-n3cnnn3)c2)c(=O)[nH]c1=O | . | . | . | . | . | .
O=C(NNC(=S)Nc1ccccc1)c1cc(Br)ccc1Cl | . | ? | . | . | . | 14µM
COC(=O)[C@@H]1C[C@H]1[C@@H](NC(=O)c1ccccc1)c1ccccc1 | . | . | . | . | . | .
Cc1noc(C)c1S(=O)(=O)N1CCC(C(=O)c2ccccc2)CC1 | . | . | . | . | . | .
CCCOc1ccc(-c2nc(C#N)c(NCCCn3ccnc3)o2)cc1 | ? | 18µM | . | ? | ? | .
O=C1N[C@@H](Cc2cn(S(=O)(=O)c3ccc([N+](=O)[O-])cc3)c3ccccc23)C(=O)N[C@H]1Cc1ccccc1 | . | ? | . | . | 21µM | ?
O=C(O)c1cccc(Nc2nc(-c3ccc([N+](=O)[O-])cc3)nc3ccccc23)c1 | . | . | . | . | . | .
O=C(Oc1ccc(NC(=O)c2cc3c(cc2Br)OCO3)cc1)c1ccccc1 | . | . | . | . | . | .
CC(=O)c1cccc(NC(=O)CSc2nnc(C(C)N(C)C)n2-c2ccc(F)cc2)c1 (stereo unspecified) | . | ? | . | . | ? | .
CCn1ncc(Br)c1C(=O)Nc1ccc(C(C)C)cc1 | . | . | . | . | . | .
COc1ccc(OC)c(N(CC(=O)NCCSCc2ccco2)S(=O)(=O)c2ccccc2)c1 | . | 14.6µM | . | . | ? | .
Nc1nc(Nc2ccccc2)nc(NC2CCCCC2)c1[N+](=O)[O-] | ? | ? | . | ? | 13µM | .
Cc1sc2ncnc(SCC(=O)c3ccc4c(c3)OCCO4)c2c1-c1ccccc1 | . | 9.2µM | . | . | 6.5µM | .
Cc1ccc(S(=O)(=O)c2nc(-c3ccccc3Cl)oc2N(C)C)cc1 | ? | 10µM | . | ? | 7.3µM | .
COc1ccccc1OCCCN1CCC(C(O)(c2ccccc2)c2ccccc2)CC1 | 21µM | 21µM | / | 16µM | ? | /
O=[N+]([O-])c1ccc(CSc2nc3ccccc3[nH]2)cc1 | . | 29µM | . | . | ? | .
OCCNc1nc(Nc2cccc(O)c2)nc2ccccc12 | . | ? | . | . | ? | ?
CC(=O)Oc1ccc(NC(=O)CSc2ccccc2)cc1 | . | ? | . | . | ? | .
CCc1nc(C)cn1S(=O)(=O)c1cc(C)c(OC)c(C)c1C | ? | 10.3µM | . | ? | 8.2µM | ?
CC(C)C[C@H]1CN([C@@H](CC(C)C)CN2CCC[C@H]2CN2C(=O)C(=O)NC[C@@H]2Cc2ccc(O)cc2)C(=O)C(=O)N1CCc1ccccc1 | . | ? | / | . | ? | /
COc1ccc2[nH]c3c(=O)n(Cc4ccc(C(=O)N5CCC(C(N)=O)CC5)cc4)c(=S)[nH]c3c2c1 | . | 29µM | . | . | ? | .
SMILES | HT1080NT lethal | TDP1 cell noCPT | HepG2 tox | HT1080 IDH1KD tx | TDP1 cell CPT | TGFb SMAD3 inh
CSc1ccc(/C=C2/C(C)=C(CC(=O)O)c3cc(F)ccc32)cc1 | / | . | / | / | . | /
Cc1occc1C(=O)N1CCCC(CCC(=O)NCc2ccc(F)c(F)c2)C1 (stereo unspecified) | . | 21µM | . | . | ? | .
COc1cc(C)ccc1OCCOc1c(C)cc(Cl)cc1Cl | . | . | . | . | . | .
COc1ccc(C(CNC(=O)c2cc(SC)ccc2Cl)N(C)C)cc1 (stereo unspecified) | . | . | . | . | ? | .
O=C(NC1CCN(Cc2ccccc2)CC1)c1cccc(S(=O)(=O)Nc2ccc(SC(F)F)cc2)c1 | ? | ? | . | . | 23µM | 11µM
CCC(=O)N[C@@H]1C=C[C@@H](CC(=O)NCc2ccccc2F)O[C@@H]1CO | . | . | / | . | . | /
CN(C)CCCNc1nc2cc(-c3ccc4c(ccn4C)c3)sc2c(=O)n1C | ? | ? | . | ? | 21µM | ?
COCc1cccc(-c2csc(C(C)(O)c3ccc(OC)cc3)n2)c1 (stereo unspecified) | . | ? | . | . | ? | .
CC1C(=O)N(Cc2cn(CC3CCCCC3)nn2)CCS(=O)(=O)N1Cc1ccc(-c2ccc(Cl)cc2)cc1 (stereo unspecified) | ? | 8.2µM | . | 16µM | 16µM | ?
CCOc1ccc(N(CC(=O)Nc2cc(Cl)ccc2C)S(C)(=O)=O)cc1 | ? | 23µM | . | ? | ? | .
CCOC(=O)c1c(Nc2cc(C)cc(C)c2)nnc(-c2ccccc2)c1-c1ccccc1 | / | 14.6µM | . | / | 11.6µM | .
Cc1ccc2c(CN3CCCCC3)cc(=O)oc2c1C | . | . | . | . | . | .
Brc1cc2ccccc2[n+](Cc2ccccc2)c1 | ? | 12µM | . | ? | ? | .
CCCCCC(=O)N1C[C@@H](n2cc(-c3ccc(F)cc3)nn2)[C@H](O)C[C@@H]1c1ccc(C)cc1 | . | 8.2µM | . | ? | 13µM | ?
COc1cccc2c1C(=O)c1c(O)c3c(c(O)c1C2=O)C[C@@](O)(C(=O)CO)C[C@@H]3O[C@H]1C[C@H](N)[C@@H](O)[C@H](C)O1 | 0.26µM | 0.15µM | . | 0.52µM | 0.16µM | 3.2µM
CCCC(=O)C1=C(O)C(C(=O)OC)C(C)(C)CC1=Nc1cccc2ccccc12 (stereo unspecified) | ? | 23µM | . | ? | ? | ?
CCc1nc2ccccc2n2c(-c3ccccc3)c3c(=O)n(C)c(=O)n(C)c3c12 | / | 21µM | . | / | 15µM | .
CC(C)C[C@@H]1O[C@H](CCc2ccccc2)Cc2[nH][nH]c(=O)c21 | . | ? | / | . | ? | /
